Rows were chosen to be rich in hits. Some 4.2% of all compounds tested hit in one or more screens of this group.
ClpP mod: qHTS Assay for Activators of ClpP. purified B. subtilis ClpP, FRET peptide cleavage, 20 min. hit rate 1.9% among 340,000. Potency, µM (top dose mostly 57.5 µM), for inactives: top-dose activity change, negative = active. AID 651965, 2013; active = well fitted falling curve with a large enough effect; inconclusive = small, poorly fitted or top-dose-only effect; inactive = no such curve, though single readings can be large or run the other way; note: potency is the fitted concentration of half-maximal effect; the source files actives as falling curves though it sought activators and does not explain the sign; nearly all actives have a fitted effect of over 65% in size
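ClpP 10 microg/mL final, pH 8 Tris/KCl buffer with BSA, glycerol, Tween-20; compound pinned in; FRET-FV substrate; RT 20 min; Ex320/Em430; ΔFRET vs ADEP 5.8 microM, DMSO, no enzyme.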
TCR activator: T cell receptor activation. primary human leukocytes, anti-CD3, IL-2 HTRF, 48 h. Potency, µM (highest dose often 9.22 µM), for the others: top-dose activation of IL-2 secretion, usual class: activators. 330,000 tested, under 10 active. AID 504894; note: % of control where 0% means no effect
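TCR engagement came from a-CD3 beads alone, with compounds added to primary human leukocytes for 48 hr. Secreted IL-2 bridged europium cryptate- and d2-labelled anti-IL-2 antibodies, giving FRET emission at 665nm after 320nm excitation.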
Sfp PPTase inh: Sfp phosphopantetheinyl transferase inhibition; Potency, µM, for the others: largest response in the series, negative = inhibition, hits mostly inhibitors; Biochemical Sfp PPTase activity, qHTS; hit rate 3.5% among 310,000; Q9F4F7;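 note: the enzyme is Sfp with the accession as filed and its product quenches rhodamine fluorescence; potency is the fitted concentration of half-maximal effect; 0% = enzyme reaction without inhibitor and -100% = no enzyme wells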
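Fluorescence-quenching assay with 15 nM Sfp, 5 uM rhodamine-CoA and 12.5 uM BHQ-2-labelled ybbR peptide in pH 7.6 Hepes/MgCl2 buffer. Enzyme was pre-incubated with compound for 15 min at room temperature. Rate was taken from the 30-min fluorescence change (525/598 nm).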
uPA generation: blocks generation of uPA at the cell surface; cell surface uPA generation assay, qHTS; Potency, µM (series often up to 38.3 µM), for inactives: at the highest dose activity change, negative = inhibition, usual class: inhibitors; hit rate 0.31% among 330,000; AID 540303; active = well fitted inhibition curve with a large enough effect; inconclusive = small, poorly fitted or top-dose-only effect; inactive = no such curve, though single readings can be large or run the other way; tested in mouse RAW 264.7 cells; note: potency is the fitted concentration of half-maximal effect; % is set by controls: 0 for no effect and ±100 for the full control effect; nearly all actives have a fitted effect of over 55% in size
Active calls of the source: *; ? = inconclusive; / = not tested or not shown; [ ] = remark or other dose. Unless noted, calls come from the whole dose curve; as a rule, active = well fitted curve in the direction sought with a large enough effect; inconclusive = small, poorly fitted or top-dose-only effect, or another doubt; inactive = no such curve, though single readings can be large; an effect the other way counts as inactive or inconclusive.

SMILES | ClpP mod | TCR activator | Sfp PPTase inh | uPA generation
COc1ccc(OC)c2sc(N3CCN(C(=O)C(C)(C)C)CC3)nc12 | 1% | / | / | /
CC1(C)Cc2nc3oc4c(N(CCO)Cc5ccccc5)ncnc4c3cc2CO1 | 14µM* | -3% | 6% | -1%
O=S(=O)(NCCc1cn2ccsc2n1)c1ccc(Cl)cc1 | -2% | / | / | /
Cc1cc2c(cc(C(=O)NCc3cccnc3)n2Cc2ccc(Cl)cc2)o1 | -6% | / | 45µM* | 7%
COc1ccc(CC(=O)NNC(=O)c2cnccn2)cc1 | -3% | -3%[46.1 µM] | 56µM* | -18%
CCC(C)(C)n1nnnc1C(c1cc2cc(C)cc(C)c2[nH]c1=O)N1CCCC1 (stereo not given) | ? | 0%[46.1 µM] | 25µM* | /
c1cc2cn[nH]c2cc1NC1CCCCCC1 | ? | / | 45µM* | 11%
COc1ccccc1/C=C1\CCCC2=C1Nc1nnnn1C2c1ccccc1OC (stereo not given) | -18% | 6%[46.1 µM] | 50µM* | -8%
CCOC(=O)CNC(=O)CSc1nc(-c2ccc(OC)cc2)ns1 | -4% | 0% | 40µM* | 0%
Cc1nn(C)cc1CN(C)C(=O)c1cc2nc(-c3ccco3)cc(C(F)(F)F)n2n1 | -30% | 0% | 35µM* | -3%
CCN(CC)C(=O)c1sc2c(c1C)c(=O)n(-c1ccccc1)c(=O)n2CC(=O)N(CC)c1cccc(C)c1 | 0% | / | / | /
CC1(C)Cc2c(C#N)c(N)n(-c3ccccc3)c(=S)c2CO1 | / | 0% | 12% | -3%
Cc1cc(C)c2[nH]c(=O)c(C(c3nnnn3C(C)(C)C)N3CCN(C(=O)c4ccco4)CC3)cc2c1 (stereo not given) | ? | -5% | 18µM* | -6%
CCOC(=O)c1cc(C#N)c(SCC(=O)Nc2ccc(C(C)=O)cc2)[nH]c1=O | / | -1% | -2% | 7%
CN(Cc1ccco1)c1ncnc2ccc(-c3cccnc3)cc12 | / | / | -28% | /
CCCc1c(O)nc(SC2CC(=O)N(c3ccc(C)c(Cl)c3)C2=O)[nH]c1=O (stereo not given) | -15% | -1% | / | 0%
CN(C)c1ccc(CNC(=O)C2COc3ccccc3C2)cc1 (stereo not given) | -4% | / | / | /
CC(=O)N1CCN(c2ccc(NCc3ccc(Br)o3)cc2)CC1 | / | -9% | / | ?
O=C(Nc1ccc2[nH]ccc2c1)c1cccs1 | 0% | -11% | 6% | 7.1µM*
CCN1CCn2c3c(c4cc(C)ccc42)CCCC31 (stereo not given) | 28µM* | 1% | -19% | 9%
O=[N+]([O-])c1ccccc1/C=C/C=N/n1c(-c2cc(-c3ccccc3)n[nH]2)n[nH]c1=S | / | -5% | 18µM* | -2%
Cc1nnsc1S(=O)c1ccc(Cl)cc1 (stereo not given) | -1% | -13% | 12% | ?
CCOC(=O)c1cnn(-c2nc(-c3ccc(F)cc3)cs2)c1C(F)(F)F | 32µM* | -2% | 11% | 5%
Cc1ccc(S(=O)(=O)N2c3ccccc3OC(C(=O)OC(C)(C)C)(C(=O)OC(C)(C)C)C2CC(=O)c2ccccc2)cc1 (stereo not given) | -2% | / | / | /
Cc1ccc(C(=O)Nc2c(C)cc(-c3ccc(Cl)cc3)oc2=O)cc1 | 14µM* | -10% | 6% | -8%
SMILES | ClpP mod | TCR activator | Sfp PPTase inh | uPA generation
O=C(Cn1c(=O)oc2ccccc21)Nc1nc(-c2ccccc2)cs1 | 0% | 6% | 2% | -6%
Cc1ccc(C)c(-n2c(-c3cccnc3)n[nH]c2=S)c1 | / | -1% | -22% | 3%
O=C(Nc1ccc(Br)c(Br)c1)C1CCCO1 (stereo not given) | / | 3% | / | -1%
C/C=C\C=C/C(=O)Nc1cccc(C2=NOC3(C2)C[C@@H](C(N)=O)N(C(=O)/C=C/C=C\C)C3)c1 (stereo not given in full) | 1% | -2% | 3.5µM* | -7%
CC(C)(C)CC(=O)NCC(c1ccc2c(c1)OCO2)N1CCOCC1 (stereo not given) | -2% | / | / | /
Cc1ccn2cc(-c3ccc(Br)cc3)nc2c1 | 3% | 2% | 3% | 2.8µM*
CCOC(=O)C1=C(C)N(C)C(=O)NC1c1cc2c(cc1[N+](=O)[O-])OCO2 (stereo not given) | / | 8% | 50µM* | 1%
Cc1cccc(/C=N/NC(=O)Cn2nccc2C)n1 | -1% | -5%[46.1 µM] | 50µM* | 1%
CCOC(=O)c1c(NC(=O)C2CCCO2)sc2c1CCC2 (stereo not given) | -11% | -6% | -12% | 2%
Cc1cnc(C(=O)Nc2ccccc2-c2ccc(C)o2)cn1 | 0% | -4% | 50µM* | -3%
COc1ccc(-n2c(-c3cnccn3)n[nH]c2=S)cc1 | -1% | / | 50µM* | 5%
O=c1[nH][nH]c(=S)n1-c1ccccc1C(F)(F)F | / | / | 7.9µM* | /
CC(=O)Nc1sc2c(c1C#N)CCC2 | / | 4% | -21% | 0%
COc1ccc(-n2c(-c3ccc(F)cc3)cn3c4c(=O)n(C)c(=O)n(C)c4nc23)cc1 | 2% | / | / | /
CCCCCCCOC(=O)C[N+](C)(C)CCOC1CC2CCC1(C)C2(C)C (stereo not given) | / | 3%[46.1 µM] | 50µM* | -19%
O=C1S/C(=C\c2ccc(N3CCOCC3)o2)C(=O)N1Cc1ccc(F)cc1 | -2% | 6% | 2µM* | -20%
CCOC(=O)NC(Nc1sc2c(c1C(N)=O)CCCC2)(C(=O)OCC)C(F)(F)F (stereo not given) | -11% | / | 35µM* | 4%
O=C(CSc1ccccc1F)NCCCN1CCCC1=O | 1% | 1% | / | 1%
CC1(C)Cc2c(C#N)c(NCC3CCCO3)nc(-c3ccco3)c2CO1 (stereo not given) | 11µM* | -7% | 7.9µM* | 1%
Cc1c(C#N)c(N)nc(Cl)c1C#N | / | -12% | -12% | -6%
c1cncc(-c2nc(NCc3ccco3)c3ccccc3n2)c1 | 0% | -5% | 79µM* | 4%
C[C@@H]1CN([C@@H](C)CO)C(=O)c2ccccc2-c2ccccc2CO[C@@H]1CN(C)S(=O)(=O)c1ccc(C(F)(F)F)cc1 | 1% | / | / | /
CCCCCN(C(=O)CCC(=O)OCC(=O)c1ccc(C(C)CC)cc1)c1c(N)n(CCCC)c(=O)[nH]c1=O (stereo not given) | / | 5% | / | -5%
COc1ccc(-c2nc(=S)[nH][nH]2)cc1OC | -10% | 0% | 56µM* | -5%
COc1cc(/C=C2\C(=O)ON=C2c2ccccc2)cc(Br)c1O | / | 1% | ? | 1%
SMILES | ClpP mod | TCR activator | Sfp PPTase inh | uPA generation
COc1ccccc1C(C)NC(=O)CCNC(=O)c1ccc(Cl)cc1 (stereo not given) | -1% | 12% | / | 5%
O=C(O)c1cccs1 | -1% | / | / | /
O=c1cc(O)c(-c2ccccc2Cl)c(Cl)[nH]1 | 0% | -2% | 89µM* | 2%
COC(=O)N[C@H](c1ccccc1)C(C(C)=O)C(=O)OC (stereo not given in full) | / | / | -1% | /
CN(C)c1ccc(C=NN2CCCCCC2)cc1 | / | 3% | / | -4%
CCc1cccc(C)c1NC(=O)c1cccc(N(C)C)c1 | -4% | 4% | 56µM* | -2%
